# Laboratory results as given in PubChem BioAssay AID492956 (The Scripps Research Institute Molecular Screening Center, 2010).
# Among all 340,000 compounds or so, about 3,300 (0.97%) were called active. The sample holds actives, similar compounds and a random draw of the others, so the mix is not that of the screen.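 How the source made its calls: active means inhibition above the mean over all tested compounds plus 3 SD (cut at about 30% in these data); inactive means the rest.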
# Target: Platelet-activating factor acetylhydrolase 2, cytoplasmic (Homo sapiens) (UniProt Q99487)
# Test: PAFAH2 enzyme inhibitors, primary screen, biochemical, fluorescence polarization, human (AID 492956);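 further: inhibitors block probe labeling of enzyme so polarization drops; 0% = enzyme with DMSO and 100% = wells lacking PAFAH2 protein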
# Details: recombinant PAFAH2, FP-rhodamine activity probe, at 3.39 µM, active compounds read high
row,SMILES,inhibition
1,CCOC(=O)NC(=O)/C(C#N)=C\c1ccccc1,-7.65% (inactive)
2,CC(NC(=O)c1ccccc1)C(=O)Nc1ccccc1 (stereo unspecified),-1.79% (inactive)
3,Cc1cc(=O)oc2c(C)c(OC(C)C(=O)NC3CCN(Cc4ccccc4)CC3)ccc12 (stereo unspecified),1.42% (inactive)
4,CC1CCc2c(sc3c2C2=NS(=O)(=O)CCN2C=N3)C1 (stereo unspecified),0.66% (inactive)
5,O=C(NCN1CCN(CCO)CC1)c1cnccn1,-3.5% (inactive)
6,O=C(COC(=O)c1cccc(Cl)c1)Nc1ccc2[nH]c(=O)[nH]c2c1,-4.35% (inactive)
7,CCCCn1ccnc1C(=O)c1cccc(S(=O)(=O)N2c3ccccc3CC2C)c1 (stereo unspecified),0.31% (inactive)
8,OC(CNC1CCCC1)COc1ccc(F)cc1 (stereo unspecified),-6.14% (inactive)
9,Cc1cccc(NS(=O)(=O)c2ccc(C(=O)NCC(C)(C)N3CCOCC3)cc2)c1C,-5.69% (inactive)
10,Cc1ccc(-n2ncc3c2CC(C)(C)CC3NC(=O)Cc2c(C)noc2C)cc1 (stereo unspecified),-3.4% (inactive)
11,CC(CO)(CO)NC(=O)c1ccc(=O)[nH]n1,-12.6% (inactive)
12,CC(=O)Nc1cccc(C(=O)OCC(=O)c2ccc3c(c2)OCO3)c1,-2.44% (inactive)
13,COc1ccccc1/C=C/C(=O)NC1CC2CCC1C2 (stereo unspecified),-0.78% (inactive)
14,O=C(COC(=O)c1ccccc1)Nc1cccc(S(=O)(=O)N2CCOCC2)c1,37.7% (active)
15,Cc1ccc(F)cc1S(=O)(=O)Nc1cccc(C(=O)N2CCCC(C(N)=O)C2)c1 (stereo unspecified),45.3% (active)
16,CNC(=O)c1sc(NCc2ccccc2OC)nc1C,-0.38% (inactive)
17,O=C(Cc1ccc(S(=O)(=O)N2CCOCC2)s1)NCCC(c1ccccc1)c1ccccc1,3.55% (inactive)
18,COc1ccc(Nc2nc(N)nc(CSC(=S)N3CCC(C)CC3)n2)cc1,5.5% (inactive)
19,O=C(Cc1ccc(NC(=O)C2CCCN(C(=O)C3CCCCC3)C2)cc1)Nc1cccc(C(=O)N2CCCCC2)c1 (stereo unspecified),-2.71% (inactive)
20,CCc1ccc2nc(Nc3ncc(C(C)=O)c(C)n3)nc(C)c2c1,7.02% (inactive)
21,Cc1ccc(C)c(N2CCN(C(=O)CCc3nc4ccccc4[nH]3)CC2)c1,2.85% (inactive)
22,S=c1nc2ccccc2c2nc(-c3cccnc3)[nH]n12,6.52% (inactive)
23,COc1ccc(S(=O)(=O)N2CCOCC2)cc1NC(=O)Cc1coc2cc(C)ccc12,39.9% (active)
24,CSCCC(NC(=O)c1ccco1)C(=O)OCC(=O)Nc1ncc(Cl)c(C)c1Cl (stereo unspecified),0.63% (inactive)

row,SMILES,inhibition
1,CC1CCCCC1NC(=O)CCS(=O)(=O)c1ccc2c(c1)NC(=O)CO2 (stereo unspecified),26.2% (inactive)
2,CCc1c(SCCC(=O)O)nc2ccccc2c1C,33% (active)
3,COc1cccc(NC(=O)CN(C)C(=O)/C=C/c2cc(OC)ccc2OC)c1,1.18% (inactive)
4,Nc1ccc(C(=O)OCC(=O)NC2CCS(=O)(=O)C2)cc1[N+](=O)[O-] (stereo unspecified),0.87% (inactive)
5,CCOc1ccccc1NC(=O)C1CCCN(C(=O)Nc2ccccc2)C1 (stereo unspecified),8.64% (inactive)
6,CC1CCc2c(c3ccccc3[nH]c2=O)O1 (stereo unspecified),-0.64% (inactive)
7,NNC(=O)C1CC(O)CN1S(=O)(=O)c1ccc(Cl)cc1 (stereo unspecified),-7.58% (inactive)
8,O=[N+]([O-])c1ccc(C=Nc2ccc(Cl)cc2Cl)s1,63.8% (active)
9,CC(C)[C@H](NC(=O)N1CCn2c1nc1ccccc12)C(=O)NCc1ccc2c(c1)OCO2,-3.27% (inactive)
10,CC1CCc2sc(C(=O)N/N=C/C3CCCCC3)cc2C1 (stereo unspecified),0.32% (inactive)
11,COCc1c(C(=O)OCc2c(C)noc2C)oc2ccccc12,-5.34% (inactive)
12,O=C(Oc1cccc(NC2=NS(=O)(=O)c3ccccc32)c1)c1ccncc1,-0.09% (inactive)
13,Cc1cc(F)ccc1NC(=O)C(C)n1c2ccccc2c2nc(=O)cc(C)n21 (stereo unspecified),-0.36% (inactive)
14,Cc1cc(C(=O)NNC(=O)CCC2CCCCC2)c(C)o1,4.96% (inactive)
15,CCCCCN1CC(O)=C(c2nc(-c3ccc(Cl)cc3)cs2)C1=N,-0.6% (inactive)
16,COc1cccc(/C=C/C(=O)OCC(=O)N2CCN(c3ccccc3)CC2)c1,1.44% (inactive)
17,Cc1ccc(-c2nn(-c3ccc(F)cc3)cc2C(=O)NCC(c2cccs2)N2CCOCC2)cc1 (stereo unspecified),3.21% (inactive)
18,COC(=O)CNc1nc(Cl)nc(N2CCC(C)CC2)n1,-3.76% (inactive)
19,Cc1ccc2c(c1)C1CN(C)CCC1N2C(=O)c1ccccc1NS(=O)(=O)c1ccc(F)cc1C (stereo unspecified),41.1% (active)
20,O=C(CNCCO)NC12CC3CC(CC(C3)C1)C2,0.19% (inactive)
21,COc1ccc(NC(=O)COC(=O)c2ccc(NS(=O)(=O)/C=C/c3ccccc3)cc2)cc1,75.8% (active)
22,N/C(Cc1ccc([N+](=O)[O-])cc1)=N\OC(=O)C1CCCCC1,18.1% (inactive)
23,Cc1cc(=O)oc2c(C)c(OCC(=O)NCCN3CCOCC3)ccc12,-1.89% (inactive)
24,O=c1oc(-c2ccccc2NS(=O)(=O)c2ccc(Cl)cc2)nc2ccccc12,82.1% (active)

row,SMILES,inhibition
1,O=C(c1ccc(F)cc1)N1CCCC(C(=O)N2CCCCC2)C1 (stereo unspecified),-1.35% (inactive)
2,COc1cc(/C=C/C(=O)OCC(=O)c2ccccc2)cc(OC)c1OC,18% (inactive)
3,N[C@@H](Cc1ccccc1)C(=O)N1CCC(C(=O)NCC(=O)Nc2ccc(F)cc2)CC1,-5.9% (inactive)
4,Cc1nnsc1C(=O)NCc1c(F)cccc1Cl,2.19% (inactive)
5,O=C(Oc1cccc(C(=S)N2CCOCC2)c1)c1cccc(Cl)c1,5.91% (inactive)
6,CCO/C=C1\C(=O)N(c2ccc(OCC)cc2)C(=O)c2ccccc21,5.93% (inactive)
7,O=C(COc1ccc(Cl)cc1)Nc1ccc2c(c1)OCO2,-4.53% (inactive)
8,CCOC(=O)C1CCN(c2c(Nc3cc(C)cc(C)c3)c(=O)c2=O)CC1,7.85% (inactive)
9,O=C(COC(=O)c1cccs1)Nc1ccccc1Cl,73.2% (active)
10,COc1cc(C)c(C)cc1S(=O)(=O)N1CCCc2ccccc21,-5.07% (inactive)
11,C/C=C/C=C/C(=O)OCC(=O)Nc1ccc(Cl)cc1,86.5% (active)
12,O=S(=O)(c1ccc(Cl)cc1)c1nc(-c2ccco2)oc1N1CCCCC1,-0.15% (inactive)
13,COc1ccccc1-c1cnn2c(N3CCOCC3)cc(C)nc12,-3.57% (inactive)
14,Cc1cc(-c2nnc(SCC(=O)Nc3ccc(S(N)(=O)=O)cc3)n2N)n[nH]1,-4.23% (inactive)
15,Cc1ccn2c(=O)nc(SCC(=O)NCc3ccc4c(c3)OCO4)nc2c1,-12.4% (inactive)
16,COc1cc(C(=O)NCC2(c3ccccc3)CCCC2)ccc1OC(C)C,174% (active)
17,COC(=O)c1cc(OCC(=O)NC2CCCc3ccccc32)cc(C(=O)OC)c1 (stereo unspecified),0.45% (inactive)
18,CC1=NN(c2ccc(Cl)c(C(=O)O)c2)C(=O)/C1=C/c1ccc(-c2ccccc2[N+](=O)[O-])o1,36.5% (active)
19,CC(=O)c1nn(-c2ccc(C)cc2)cc1C(=O)c1cccc(Br)c1,1.51% (inactive)
20,CC(=O)NC12CC3CC(C1)CC(C(=O)N1CCN(S(=O)(=O)c4cccs4)CC1)(C3)C2,17.5% (inactive)
21,CCc1ccccc1NC(=O)c1ccc2c(c1)CCN2S(C)(=O)=O,2.6% (inactive)
22,COc1cccc(NC(=O)COC(=O)c2ccc3ccccc3n2)c1,-5.69% (inactive)
23,NC(=O)Nc1ccc(C(=O)OCC(=O)NC2CCCc3ccccc32)cc1 (stereo unspecified),71.5% (active)
24,COc1ccc(S(=O)(=O)N2CCOCC2)cc1NC(=O)CSc1cc(C)ccc1C,2.32% (inactive)

row,SMILES,inhibition
1,COc1ccccc1CNC(=O)COc1ccc(C)nc1[N+](=O)[O-],4.79% (inactive)
2,C=CCN(C(=O)Cn1ncc2c1-c1cc(C)ccc1OC2)c1ccccc1,7.42% (inactive)
3,COCCCn1c(SCC(=O)Nc2oc(C)c3c(C)n[nH]c(=O)c23)nc2sc3c(c2c1=O)CCC3,-2.08% (inactive)
4,CCO[C@@H]1OC(C(=O)NCc2nc3ccccc3[nH]2)=C[C@H](C2CCCCC2)[C@H]1CCCO,-12.7% (inactive)
5,O=C(COC(=O)c1cccnc1Cl)NC12CC3CC(CC(C3)C1)C2,86.5% (active)
6,CC(=O)Nc1ccc(C(=O)OCC(=O)Nc2ccc([N+](=O)[O-])cc2C(F)(F)F)cc1,40.5% (active)
7,CCC(=O)c1ccc(OCC(=O)OCC(=O)NC2CCCCCC2)cc1,1.93% (inactive)
8,CCOC(=O)c1c(-c2ccccc2)oc2cc(Br)c(O)c(C=O)c12,6.96% (inactive)
9,COc1ccc(COC(=O)c2ccc(Cl)c(S(=O)(=O)N3CCOCC3)c2)cc1F,8% (inactive)
10,CCc1ccc(C(=O)COC(=O)c2ccco2)cc1,9.26% (inactive)
11,O=C1C2(c3ccccc3)CN(CCCO)CC1(c1ccccc1)CN(CCCO)C2,7.66% (inactive)
12,Cc1c(CN2CCC(CO)(CCOc3ccccc3)CC2)[nH]c2ccc(Cl)cc12,-1.75% (inactive)
13,CC(C)CNC(=O)COC(=O)c1ccccc1OCC(=O)Nc1ccc(Br)cc1,-2.18% (inactive)
14,O=C(NC(=O)c1ccccc1N1CCCCC1)Nc1ccc(Br)cc1,-2.91% (inactive)
15,NC(=O)C1CCN(Cc2nc3c(Br)cc(Br)cc3c(=O)[nH]2)CC1,-2.66% (inactive)
16,O=[N+]([O-])c1ccc(O)c(/C=N/Nc2ccccc2[N+](=O)[O-])c1,51.1% (active)
17,O=C(Nc1ccc(Cl)cc1)C1c2cccc[n+]2CC(=O)N1Cc1ccc2c(c1)OCO2 (stereo unspecified),43.6% (active)
18,CCCN(CC1CC1)C(=O)COC(=O)c1ccc(C)cc1O,6.82% (inactive)
19,CC(=O)Nc1ccc(SC[C@H](Cc2ccccc2)N2CC[C@@H](C)CCC2=O)cc1,1.61% (inactive)
20,O=C(NC1CCCC1)C1CC(=O)N(c2ccc(F)cc2)C1 (stereo unspecified),5.88% (inactive)
21,CCCC1OC23CCCCC2C(C#N)(C#N)C1(C#N)C(=N)O3 (stereo unspecified),35.4% (active)
22,O=C(Nc1nnc(SCc2ccccc2Cl)s1)c1cccc([N+](=O)[O-])c1,32.2% (active)
23,C=CCOc1ccc(/C=C/C(=O)OC(C)C(=O)Nc2ccc(NC(C)=O)cc2)cc1 (stereo unspecified),-1.01% (inactive)
24,Cc1cccc(CN2CCN(Cc3cnn(-c4ccccc4F)c3)CC2CCO)n1 (stereo unspecified),-6.68% (inactive)
